ssDAF-12 act = S. stercoralis DAF-12 activation, primary screen | HEK293 ssDAF-12/GRIP1 lit1-tk-luc reporter, luminescence; % of 3 µM dafachronic acid response | activation, % at 6.8 µM | 1% of 370,000 active | AID 652126;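 active = activation above the mean over all tested compounds plus 3 SD, cut at about 0.9% in these data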
DAX1 inh-1 = inhibitors of DAX1 repression of SF-1 activated StAR promoter. 1.1% of 370,000 active. inhibition, % at 6.8 µM. HEK293T StAR-luciferase reporter, SF-1/DAX-1 repression relief;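 active = inhibition above the mean over all tested compounds plus 3 SD, cut at about 3.6% in these data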;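 note: higher inhibition means more luminescence from relief of DAX-1 repression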
hgDAF-12 ag = agonists of H. glycines DAF-12 nuclear receptor | AID 687014 | activation, % at 6.8 µM | HEK293 GAL4-hgDAF12 UAS-luciferase reporter, agonist luminescence; normalized to butyrate control | 1.8% of 370,000 active;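 active = activation above a cutoff set at the mean of all screened compounds plus 3 SD, cut at about 10% in these data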
hcDAF12 agonist = activates DAF-12 receptor from parasite H. contortus; 1.4% of 370,000 active; HEK293 hcDAF-12 lit1-tk-luc reporter, luminescence; 0% DMSO, 100% Δ7-dafachronic acid; activation, % at 6.8 µM;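 active = activation above the mean of all tested compounds plus 3 SD, cut at about 5.5% in these data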
DAX1 inh-2 = inhibits human nuclear receptor DAX1; 0.99% of 340,000 active; HEK293 Gal4-DAX1 luciferase reporter, luminescence; P51843; inhibition, % at 6.75 µM;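 active = inhibition above the mean over all tested compounds plus 3 SD, cut at about 4.2% in these data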;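 note: inhibition shows as a rise in luminescence from relieved DAX1 repression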
Target sequence (P51843 207-470 limits assumed): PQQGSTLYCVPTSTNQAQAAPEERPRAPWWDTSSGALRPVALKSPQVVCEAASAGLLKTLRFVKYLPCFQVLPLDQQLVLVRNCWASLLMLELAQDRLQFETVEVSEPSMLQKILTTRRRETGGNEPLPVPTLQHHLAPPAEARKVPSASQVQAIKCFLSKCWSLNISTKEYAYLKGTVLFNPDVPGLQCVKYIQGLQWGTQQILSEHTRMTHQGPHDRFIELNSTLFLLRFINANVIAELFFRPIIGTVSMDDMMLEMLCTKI
DAX1 inh confirm = NR0B1 (human) inhibition, confirmation; inhibition, % at 6.8 µM; 87% of 2,400 active; shares compounds with DAX1 inh-1; HEK293T StAR-promoter luciferase reporter, SF-1/DAX-1 repression;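 active = inhibition above the average of every tested compound plus 3 SD, cut at about 3.8% in these data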;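 note: active compounds raise luminescence by relieving repression of the StAR reporter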
SF1 AF2mut Luc = counter-screen for DAX1 inhibitors: nonselective inhibitors with SF-1 AF2 mutant; inhibition, % at 6.8 µM; HEK293 StAR-luciferase, luminescence; 78% of 2,400 active; shares compounds with DAX1 inh-1;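 active = inhibition above the mean of all tested compounds plus 3 SD, cut at about 3% in these data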
LXR ag = counter-screen for hcDAF-12 agonists: agonists of human LXR-beta; activation, % at 6.8 µM; 3,400 tested, under 10 active; shares compounds with hcDAF12 agonist; HEK293 Gal4-LXR tk-luc reporter, luminescence, 24 h; normalized: DMSO 0%, positive control 100%; AID 743027;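 active = mean percent activation of the reporter above a cutoff set as the average over tested compounds plus their standard deviation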
Target sequence (P55055 whole entry, looked up, the tested form may be a part): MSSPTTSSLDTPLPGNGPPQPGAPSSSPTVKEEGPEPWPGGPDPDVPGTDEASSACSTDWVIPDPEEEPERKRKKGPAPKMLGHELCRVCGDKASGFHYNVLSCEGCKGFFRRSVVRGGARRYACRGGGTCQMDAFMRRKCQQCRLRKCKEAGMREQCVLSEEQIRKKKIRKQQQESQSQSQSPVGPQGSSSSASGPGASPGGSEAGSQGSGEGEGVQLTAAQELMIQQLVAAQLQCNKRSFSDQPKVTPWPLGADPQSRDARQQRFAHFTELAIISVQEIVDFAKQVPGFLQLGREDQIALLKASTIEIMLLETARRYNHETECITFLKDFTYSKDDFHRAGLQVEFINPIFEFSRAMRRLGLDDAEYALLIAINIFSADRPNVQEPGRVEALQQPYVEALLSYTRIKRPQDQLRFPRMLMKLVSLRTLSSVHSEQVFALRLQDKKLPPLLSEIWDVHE
hcDAF12 conf = hcDAF-12 agonism, confirmation assay | shares compounds with hcDAF12 agonist | HEK293 hcDAF-12 lit1-tk-luc reporter, luminescence; % of Δ7-dafachronic acid response | activation, % at 6.8 µM | 61% of 3,400 active;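 active = mean activation across triplicate tests above the threshold derived from the earlier primary screen, cut at about 5.5% in these data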
hgDAF12 ag = confirmation of H. glycines DAF-12 agonists | activation, % at 6.8 µM | 80% of 3,300 active | shares compounds with hgDAF-12 ag | AID 743050 | HEK293 GAL4-hgDAF12 luciferase reporter, agonist mode; percent of butyrate response;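 active = mean activation over triplicate wells above the hit cutoff derived from the earlier primary screen, cut at about 11% in these data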
LXR ag 2 = LXR-beta agonism as DAF-12 counter-screen; activation, % at 6.8 µM; HEK293 Gal4-LXR luciferase reporter, 24 h; shares compounds with hgDAF-12 ag; 3,300 tested, under 10 active;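 active = mean activation of the triplicate above a set limit carried over from the primary screen, none filed active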
Large screens that a line does not name were inactive (follow-up assays come after a bar, where shown). Only some compounds are listed: those with a hit (about 4.1% of all), similar ones and a draw of the others.

O=C(Nc1ncccc1O)c1cc2ccccc2o1	DAX1 inh-1 27, hgDAF-12 ag 39, hcDAF12 agonist 8.6 | DAX1 inh confirm 27 | SF1 AF2mut Luc 14 | LXR ag inactive | hcDAF12 conf inactive | hgDAF12 ag 29 | LXR ag 2 inactive
Cc1cccc(C)c1OCc1cc(C(=O)N2CCN(c3ccc(F)cc3)CC2)no1	DAX1 inh-1 5.9, hgDAF-12 ag 14 | DAX1 inh confirm 4.5 | SF1 AF2mut Luc 3.6 | hgDAF12 ag 15 | LXR ag 2 inactive
Cc1ccc2c(c1)C(=O)CC(c1ccccc1)S2 (stereo unspecified)	ssDAF-12 act 1.5, DAX1 inh-1 19, hgDAF-12 ag 20, hcDAF12 agonist 7.7 | DAX1 inh confirm 13 | SF1 AF2mut Luc 7.4 | LXR ag inactive | hcDAF12 conf 6.5 | hgDAF12 ag 19 | LXR ag 2 inactive
CC1CCCN(C(=S)Nc2ccc3nc4n(c(=O)c3c2)CCCCC4)C1 (stereo unspecified)	none
Cc1cc(=O)n2[nH]cc(-c3ccccc3)c2n1	none
O=C(NCc1cc(Cl)cc(Cl)c1)c1ccc2sc([C@@H]3O[C@H](CO)[C@H](O)[C@H](O)[C@H]3O)nc2c1	none (no result: DAX1 inh-2)
O=C1CC(N2CCCN(Cc3ccccc3)CC2)=NC(=O)N1c1ccc(Br)cc1	none (no result: DAX1 inh-2)
O=C(CSC(=S)N1CCSCC1)c1ccccc1	DAX1 inh-1 5.0, hgDAF-12 ag 18 | DAX1 inh confirm 12 | SF1 AF2mut Luc 6.9 | hgDAF12 ag 19 | LXR ag 2 inactive
CNC(=O)c1sc2nc(-c3ccc(OC)cc3)cn2c1C	DAX1 inh-1 5.7, hgDAF-12 ag 16, hcDAF12 agonist 9.1 | DAX1 inh confirm 11 | SF1 AF2mut Luc 7.0 | LXR ag inactive | hcDAF12 conf inactive | hgDAF12 ag 13 | LXR ag 2 inactive
O=C(Nc1ccccn1)c1ccc2c(c1)OCO2	DAX1 inh-1 6.1, hgDAF-12 ag 22 | DAX1 inh confirm 6.8 | SF1 AF2mut Luc 3.4 | hgDAF12 ag 13 | LXR ag 2 inactive
Cc1ccc(C)c(N2CCN(C(C(=O)NC3CCCC3)C(C)C)CC2)c1 (stereo unspecified)	none (no result: DAX1 inh-2)
O=C(Nc1ccc2c(c1)OCO2)Nc1ccccc1F	DAX1 inh-1 11, hgDAF-12 ag 19 | DAX1 inh confirm 13 | SF1 AF2mut Luc 6.9 | hgDAF12 ag 15 | LXR ag 2 inactive
COC(=O)C1=C(C)N(Cc2ccc(Br)cc2)C(=S)NC1c1ccc(OC)cc1 (stereo unspecified)	none (no result: DAX1 inh-2)
Cn1cccc1C(=O)C(=O)Nc1ccc(F)c(F)c1	ssDAF-12 act 1.8, DAX1 inh-1 4.9, hgDAF-12 ag 15 | DAX1 inh confirm 9.1 | SF1 AF2mut Luc 7.7 | hgDAF12 ag 16 | LXR ag 2 inactive
O=C(/C=C/Nc1ccccc1F)c1ccc(Br)cc1	ssDAF-12 act 1.5, DAX1 inh-1 5.2, hgDAF-12 ag 17, hcDAF12 agonist 12 | DAX1 inh confirm 14 | SF1 AF2mut Luc 8.4 | LXR ag inactive | hcDAF12 conf 14 | hgDAF12 ag 23 | LXR ag 2 inactive
N/C(=N\OC(=O)/C=C/c1ccccc1)c1ccccn1	DAX1 inh-1 5.9, hgDAF-12 ag 13, hcDAF12 agonist 7.0 | DAX1 inh confirm 11 | SF1 AF2mut Luc 6.6 | LXR ag inactive | hcDAF12 conf inactive | hgDAF12 ag 14 | LXR ag 2 inactive
CCCCNC(=O)C[C@H]1C[C@@]2(C(=O)OC)C(=C[C@H](COCc3ccccc3)O[C@@H]2C)N(CCc2ccc(OC)c(OC)c2)C1=O	none (no result: DAX1 inh-2)
O=C(/C=C/c1ccc(O)c(O)c1)NC(=O)c1ccccc1O	DAX1 inh-1 4.6, hgDAF-12 ag 15, hcDAF12 agonist 6.5 | DAX1 inh confirm 8.1 | SF1 AF2mut Luc 4.0 | hgDAF12 ag 13 | LXR ag 2 inactive
COC(=O)[C@]12C[C@H](CC(=O)N3CCSCC3)C(=O)N(Cc3ccco3)C1=C[C@H](C1CCCC1)O[C@@H]2C	none (no result: DAX1 inh-2)
O=C(Nc1ccc(Cl)cn1)c1cc2ccccc2o1	ssDAF-12 act 2.7, DAX1 inh-1 4.8, hgDAF-12 ag 14, hcDAF12 agonist 13 | DAX1 inh confirm 14 | SF1 AF2mut Luc 6.8 | LXR ag inactive | hcDAF12 conf 16 | hgDAF12 ag 20 | LXR ag 2 inactive
CCOC(=O)c1ccc(Nc2ccc(C(C)=O)cc2)cc1	ssDAF-12 act 1.3, DAX1 inh-1 9.0, hgDAF-12 ag 21, hcDAF12 agonist 7.7 (no result: DAX1 inh-2) | DAX1 inh confirm 7.0 | SF1 AF2mut Luc 5.7 | LXR ag inactive | hcDAF12 conf 10 | hgDAF12 ag 19 | LXR ag 2 inactive
Nc1c(C(=O)Nc2ccc(Cl)cc2)oc2ccccc12	ssDAF-12 act 2.2, DAX1 inh-1 6.4, hgDAF-12 ag 20, hcDAF12 agonist 22, DAX1 inh-2 4.3 | DAX1 inh confirm 15 | SF1 AF2mut Luc 11 | LXR ag inactive | hcDAF12 conf 16 | hgDAF12 ag 24 | LXR ag 2 inactive
O=C(Nc1ccc(-c2nc3cccnc3s2)cc1)c1ccco1	ssDAF-12 act 2.0, DAX1 inh-1 8.9, hgDAF-12 ag 19, hcDAF12 agonist 6.4 | DAX1 inh confirm 17 | SF1 AF2mut Luc 8.4 | hgDAF12 ag 18 | LXR ag 2 inactive
COc1ccc(-c2csc(Nc3ccccc3)n2)cc1	DAX1 inh-1 7.4, hgDAF-12 ag 21 | DAX1 inh confirm 13 | SF1 AF2mut Luc 8.2 | hgDAF12 ag 20 | LXR ag 2 inactive
CCCC(=O)Nc1nc2nc(-c3ccccc3)cc(-c3ccccc3)n2n1	none
C/C(=N\Nc1nccnc1Cl)c1ccc(F)cc1	ssDAF-12 act 1.5, DAX1 inh-1 9.6, hgDAF-12 ag 20 | DAX1 inh confirm 6.5 | SF1 AF2mut Luc 4.2 | hgDAF12 ag 11 | LXR ag 2 inactive
Cc1csc(NC(=O)c2cc3ccccc3o2)n1	ssDAF-12 act 2.5, DAX1 inh-1 8.6, hgDAF-12 ag 18, hcDAF12 agonist 12 | DAX1 inh confirm 15 | SF1 AF2mut Luc 6.1 | LXR ag inactive | hcDAF12 conf 8.9 | hgDAF12 ag 19 | LXR ag 2 inactive
Cc1ccc2cc(CCNC(=O)c3cccs3)c(=O)[nH]c2c1C	DAX1 inh-1 5.6, hgDAF-12 ag 19 | DAX1 inh confirm 6.8 | SF1 AF2mut Luc 3.7 | hgDAF12 ag 18 | LXR ag 2 inactive
CC(C)(C)c1ccc(C(=O)CC(=O)c2cc(Cl)ccc2O)cc1	none
